A number with no mark means an inactive call.
Compound: C#CCNC(=O)CCSSCCC(=O)NCCc1ccc(C=O)c(C=O)c1
Assay: lysine labeling ratio R10:1 (500 µM / 50 µM probe), SILAC-ABPP in living cells; higher = lower intrinsic lysine reactivity toward the probe, active = 2 or less
Details: HeLa; probe concentrations 500 vs 50 µM
Method in brief: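 Forward and reverse SILAC label swaps were used with living light and heavy HeLa cells in PBS at room temperature, which were given an alkyne-tagged, disulfide-linked lysine probe at 50 µM or 500 µM. R is the per-lysine filtered median high-probe/low-probe MS1 peptide ratio, with the median then taken across both swap directions. Values are limited to 20.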

Chain of UniProt P04075 (P04075 whole entry): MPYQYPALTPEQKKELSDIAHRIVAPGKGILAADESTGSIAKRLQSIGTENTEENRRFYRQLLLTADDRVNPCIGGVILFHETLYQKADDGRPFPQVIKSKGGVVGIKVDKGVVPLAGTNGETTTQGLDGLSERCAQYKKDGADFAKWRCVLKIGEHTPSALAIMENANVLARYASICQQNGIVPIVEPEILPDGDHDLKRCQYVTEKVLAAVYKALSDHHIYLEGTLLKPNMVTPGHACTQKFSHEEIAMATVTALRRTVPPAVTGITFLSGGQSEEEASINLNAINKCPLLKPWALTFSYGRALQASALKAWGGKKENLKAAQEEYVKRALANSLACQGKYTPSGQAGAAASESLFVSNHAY
Chain of UniProt P05783 (P05783 whole entry): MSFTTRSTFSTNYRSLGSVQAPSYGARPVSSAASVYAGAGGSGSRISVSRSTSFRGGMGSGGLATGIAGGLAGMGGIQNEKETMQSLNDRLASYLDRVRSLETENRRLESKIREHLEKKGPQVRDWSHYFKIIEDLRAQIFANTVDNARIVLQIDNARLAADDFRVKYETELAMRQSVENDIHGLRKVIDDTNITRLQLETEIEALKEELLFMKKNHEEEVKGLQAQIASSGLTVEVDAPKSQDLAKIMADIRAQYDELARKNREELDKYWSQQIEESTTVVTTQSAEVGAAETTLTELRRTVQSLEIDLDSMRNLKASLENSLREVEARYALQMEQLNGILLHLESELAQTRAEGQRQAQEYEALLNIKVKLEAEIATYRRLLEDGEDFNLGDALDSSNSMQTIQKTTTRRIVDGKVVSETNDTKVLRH
Chain of UniProt P16070 (P16070 whole entry): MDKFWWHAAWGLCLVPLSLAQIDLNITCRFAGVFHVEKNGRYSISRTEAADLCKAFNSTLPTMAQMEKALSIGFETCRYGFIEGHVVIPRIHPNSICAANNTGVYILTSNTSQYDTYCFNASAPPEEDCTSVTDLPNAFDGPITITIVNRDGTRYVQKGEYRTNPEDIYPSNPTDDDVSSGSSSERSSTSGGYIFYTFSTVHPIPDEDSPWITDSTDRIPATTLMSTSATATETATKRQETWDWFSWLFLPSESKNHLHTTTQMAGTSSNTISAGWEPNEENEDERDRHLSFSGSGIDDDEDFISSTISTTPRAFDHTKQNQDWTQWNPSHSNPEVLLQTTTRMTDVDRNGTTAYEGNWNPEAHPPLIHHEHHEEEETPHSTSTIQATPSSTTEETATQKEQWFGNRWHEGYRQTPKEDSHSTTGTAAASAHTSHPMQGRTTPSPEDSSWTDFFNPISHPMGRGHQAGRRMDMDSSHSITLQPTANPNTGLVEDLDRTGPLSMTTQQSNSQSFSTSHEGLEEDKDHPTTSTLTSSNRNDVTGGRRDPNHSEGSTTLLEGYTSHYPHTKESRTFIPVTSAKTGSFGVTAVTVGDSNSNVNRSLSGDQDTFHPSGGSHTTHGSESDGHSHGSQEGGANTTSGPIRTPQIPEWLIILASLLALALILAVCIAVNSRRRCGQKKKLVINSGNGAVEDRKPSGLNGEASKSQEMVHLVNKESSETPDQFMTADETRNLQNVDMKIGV
Chain of UniProt P41252 (P41252 whole entry): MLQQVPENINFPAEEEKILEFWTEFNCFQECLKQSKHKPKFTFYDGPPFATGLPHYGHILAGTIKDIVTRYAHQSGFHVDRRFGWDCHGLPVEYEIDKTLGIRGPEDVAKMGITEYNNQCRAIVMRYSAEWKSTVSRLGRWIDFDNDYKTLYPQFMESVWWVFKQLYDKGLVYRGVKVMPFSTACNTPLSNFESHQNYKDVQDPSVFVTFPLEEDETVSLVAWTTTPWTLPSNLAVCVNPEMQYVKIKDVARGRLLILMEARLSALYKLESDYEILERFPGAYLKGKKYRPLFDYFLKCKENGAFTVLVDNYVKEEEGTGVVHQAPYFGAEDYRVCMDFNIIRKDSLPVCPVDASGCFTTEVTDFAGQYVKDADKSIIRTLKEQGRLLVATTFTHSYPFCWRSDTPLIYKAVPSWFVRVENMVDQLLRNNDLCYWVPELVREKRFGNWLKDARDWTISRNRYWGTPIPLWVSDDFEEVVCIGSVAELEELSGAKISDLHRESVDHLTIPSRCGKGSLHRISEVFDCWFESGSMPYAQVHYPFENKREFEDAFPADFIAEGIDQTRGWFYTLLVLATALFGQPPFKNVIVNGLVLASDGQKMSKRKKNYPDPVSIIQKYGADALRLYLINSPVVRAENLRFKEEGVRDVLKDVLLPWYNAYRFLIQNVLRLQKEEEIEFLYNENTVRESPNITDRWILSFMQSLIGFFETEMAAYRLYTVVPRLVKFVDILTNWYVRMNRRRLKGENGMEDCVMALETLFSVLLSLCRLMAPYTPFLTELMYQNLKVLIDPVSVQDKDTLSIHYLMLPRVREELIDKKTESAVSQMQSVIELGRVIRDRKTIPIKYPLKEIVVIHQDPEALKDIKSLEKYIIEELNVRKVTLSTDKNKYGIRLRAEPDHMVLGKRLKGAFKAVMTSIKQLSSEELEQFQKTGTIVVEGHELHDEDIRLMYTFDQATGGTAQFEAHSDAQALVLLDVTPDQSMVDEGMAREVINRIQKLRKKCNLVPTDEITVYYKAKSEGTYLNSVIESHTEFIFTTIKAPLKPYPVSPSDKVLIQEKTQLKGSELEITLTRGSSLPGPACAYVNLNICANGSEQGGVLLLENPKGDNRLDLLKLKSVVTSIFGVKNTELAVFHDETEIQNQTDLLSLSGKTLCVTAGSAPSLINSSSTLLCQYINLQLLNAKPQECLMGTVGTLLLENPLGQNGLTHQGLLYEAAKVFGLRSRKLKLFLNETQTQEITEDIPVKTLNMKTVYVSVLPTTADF
Chain of UniProt P52272 (P52272 whole entry): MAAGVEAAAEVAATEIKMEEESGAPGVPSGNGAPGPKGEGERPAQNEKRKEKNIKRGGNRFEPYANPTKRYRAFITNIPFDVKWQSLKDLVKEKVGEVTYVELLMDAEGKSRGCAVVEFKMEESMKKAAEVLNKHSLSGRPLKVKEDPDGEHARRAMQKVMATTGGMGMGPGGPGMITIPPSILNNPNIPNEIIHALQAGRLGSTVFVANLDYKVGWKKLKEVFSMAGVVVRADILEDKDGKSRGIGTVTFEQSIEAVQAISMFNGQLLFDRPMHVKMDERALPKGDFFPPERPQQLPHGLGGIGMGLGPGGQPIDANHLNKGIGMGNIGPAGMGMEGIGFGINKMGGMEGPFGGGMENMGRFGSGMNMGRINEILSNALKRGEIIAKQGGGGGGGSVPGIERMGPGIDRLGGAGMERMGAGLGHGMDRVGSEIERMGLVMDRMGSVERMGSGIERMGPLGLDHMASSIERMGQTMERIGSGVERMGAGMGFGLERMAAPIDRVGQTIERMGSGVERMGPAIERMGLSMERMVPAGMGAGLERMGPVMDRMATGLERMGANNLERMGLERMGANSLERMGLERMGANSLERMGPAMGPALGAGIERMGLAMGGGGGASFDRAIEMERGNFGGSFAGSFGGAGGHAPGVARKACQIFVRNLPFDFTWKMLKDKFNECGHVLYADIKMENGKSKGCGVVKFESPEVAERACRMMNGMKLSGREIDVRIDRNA
Chain of UniProt Q8IWA5 (Q8IWA5 whole entry): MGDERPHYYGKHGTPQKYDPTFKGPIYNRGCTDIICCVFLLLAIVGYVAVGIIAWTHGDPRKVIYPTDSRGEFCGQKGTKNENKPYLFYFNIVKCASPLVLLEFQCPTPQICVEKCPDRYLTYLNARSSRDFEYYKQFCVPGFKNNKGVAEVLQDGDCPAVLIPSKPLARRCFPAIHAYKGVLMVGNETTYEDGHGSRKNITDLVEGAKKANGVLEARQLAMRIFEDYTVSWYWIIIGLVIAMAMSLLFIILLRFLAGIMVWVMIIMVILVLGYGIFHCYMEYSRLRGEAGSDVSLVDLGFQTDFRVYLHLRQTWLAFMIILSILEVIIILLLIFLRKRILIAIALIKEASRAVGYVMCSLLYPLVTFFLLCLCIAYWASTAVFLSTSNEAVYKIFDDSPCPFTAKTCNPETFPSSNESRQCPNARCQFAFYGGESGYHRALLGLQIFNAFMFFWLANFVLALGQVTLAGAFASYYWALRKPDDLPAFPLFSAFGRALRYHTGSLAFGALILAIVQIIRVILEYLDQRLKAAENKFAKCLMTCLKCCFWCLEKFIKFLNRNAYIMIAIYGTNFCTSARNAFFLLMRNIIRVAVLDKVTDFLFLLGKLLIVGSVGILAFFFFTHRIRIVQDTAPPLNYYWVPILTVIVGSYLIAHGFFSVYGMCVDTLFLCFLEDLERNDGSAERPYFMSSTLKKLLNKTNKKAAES
Chain of UniProt P80303 (P80303 whole entry): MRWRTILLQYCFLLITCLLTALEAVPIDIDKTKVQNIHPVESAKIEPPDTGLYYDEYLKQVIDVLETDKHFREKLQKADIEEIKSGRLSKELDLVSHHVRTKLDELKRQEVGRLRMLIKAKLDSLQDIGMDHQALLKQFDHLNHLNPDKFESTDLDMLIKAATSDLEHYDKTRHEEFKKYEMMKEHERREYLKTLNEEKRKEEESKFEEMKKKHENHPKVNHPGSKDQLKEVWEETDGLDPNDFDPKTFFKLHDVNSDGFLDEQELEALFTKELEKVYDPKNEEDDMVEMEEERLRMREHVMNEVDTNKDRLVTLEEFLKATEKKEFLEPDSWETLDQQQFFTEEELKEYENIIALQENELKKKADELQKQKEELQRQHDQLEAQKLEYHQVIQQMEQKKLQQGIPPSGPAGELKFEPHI
Chain of UniProt O75367 (O75367 whole entry): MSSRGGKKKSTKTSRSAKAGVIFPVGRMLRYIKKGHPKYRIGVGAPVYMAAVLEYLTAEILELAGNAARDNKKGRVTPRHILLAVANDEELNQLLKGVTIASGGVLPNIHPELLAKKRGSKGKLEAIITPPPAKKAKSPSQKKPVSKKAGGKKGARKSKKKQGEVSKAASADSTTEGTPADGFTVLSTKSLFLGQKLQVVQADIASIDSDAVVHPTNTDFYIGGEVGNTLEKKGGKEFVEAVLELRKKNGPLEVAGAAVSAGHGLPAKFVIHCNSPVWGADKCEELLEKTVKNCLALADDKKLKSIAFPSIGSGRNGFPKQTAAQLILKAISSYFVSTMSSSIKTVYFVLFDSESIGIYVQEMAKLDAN

| Target | lysine labeling ratio R10:1 |
| --- | --- |
| CD44 (lysine site: K38) (UniProt P16070) | 5.01 |
| SLC44A2 (lysine site: K62) (UniProt Q8IWA5) | 2.64 |
| UniProt P62913 (lysine site: K159) | 2.96 |
| LRP1 (lysine site: K458) (UniProt Q07954) | 2.56 |
| HNRNPM (lysine site: K651) (UniProt P52272) | 2.28 |
| IARS (lysine site: K375) (UniProt P41252) | 1.66 (active) |
| UniProt Q99466 (lysine site: K1372) | 9.22 |
| KRT18 (lysine site: K187) (UniProt P05783) | 3.47 |
| RPL28 (lysine site: K135) (UniProt P46779) | 3.84 |
| FRAS1 (lysine site: K1164) (UniProt Q86XX4) | 1.34 (active) |
| MYH9 (lysine site: K835) (UniProt P35579) | 8.12 |
| RPS5 (lysine site: K47) (UniProt P46782) | 1.01 (active) |
| ALDOA (lysine site: K14) (UniProt P04075) | 5.1 |
| H2AFY (lysine site: K18) (UniProt O75367) | 3.07 |
| PTPRF (lysine site: K994) (UniProt P10586) | 4.54 |
| NUCB2 (lysine site: K184) (UniProt P80303) | 2.65 |
| UniProt Q16513 (lysine site: K690) | 2.89 |

Source: the supplement of paper PMC11001985
